esBAF inh = Bmi1 luciferase reporter increase in mESCs, primary screen, esBAF inhibitor project, mouse ES cells, Bmi1 luciferase knock-in, single point; 24 h; 100% = twice the neutral-well signal; reporter increase, % at 12.5 µM; 2% of 350,000 active; AID 602393, 2012; in the data active means activation above about 40%; inconclusive means no clear call, values can overlap the other calls;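 further: 0% = median of the plate's neutral control wells and 100% = double that signal; a rise in the Bmi1 reporter signal indicates esBAF inhibition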
MITF act = activators of MITF-driven TRPM1 promoter reporter, primary screen, cell-based, SK-MEL-5, luciferase, single point; 0.75% of 300,000 active; activation, % at 12.5 µM; SK-MEL-5 TRPM1-promoter luciferase, 24 h; % of positive control, neutral wells = 0;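 active means mean activation of at least 80% with every replicate also reaching 80%; inconclusive means mean reaches 80% but some replicate falls short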;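 further: 0% = neutral control wells and 100% = parthenolide positive control wells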
Wnt bcat act = Wnt/beta-catenin pathway activators, primary screen, cell-based, plate reader, single point; AID 743398, 2014; Wnt/beta-catenin reporter cell assay, activator; 1.2% of 300,000 active; activation, % at 9.35 µM; in the data active means activation above about 30%, passing the limit was not always enough; inconclusive means no clear call, values can overlap the other calls;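 further: 0% = neutral control wells and 100% = positive control wells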
SMARCA2 act = SMARCA2 (BRM) function activators, primary screen, cell-based, luminescence, high throughput. MG213 cells, MMTV-luciferase reporter, dexamethasone, overnight. activation, % at 9.1 µM. 1% of 370,000 active. AID 652017, 2013; in the data active means activation above about 7.8%;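 further: 0% = vehicle wells and 100% = reference activator wells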
HSF1 inh = HSF1 inhibitors in luciferase reporter cells, primary screen, cell-based, NIH3T3, luminescence; NIH3T3-HGL HSE-luciferase, MG132-induced, luminescence 8 h; hits give low values; AID 2098, 2009; activity change, negative = inhibition, % at 7.5 µM (by protocol); 0.77% of 300,000 active;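 active means more than half of replicate wells show activity change below -50%, luminescence cut by over half; inconclusive means some wells, but at most half, below -50%; inactive means no replicate well below -50%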;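 further: luciferase reports HSF-1 transcriptional activity via heat shock element; 0% = median of DMSO wells and -100% = zero luminescence signal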
HSF1 activator = HSF-1 activators, primary screen, NIH3T3-HGL cells, MG132 stress, luminescence, single point; NIH3T3-HGL HSF-1 luciferase reporter, 8 h; 100% = twice DMSO control signal; activation, % at 9 µM; 1.7% of 300,000 active; AID 504408, 2011;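 active means mean replicate activation of at least 50% with a set share of replicates each reaching 50%; inconclusive means only one of those two conditions met; inactive means mean below 50% and too few replicates reaching it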;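 further: 0% = median of the neutral control wells and 100% = twice that signal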
Starred values were filed as active, the others as inactive. In the library only some 4.3% were active in any assay of this set; here they are far more common.

How did CC(=O)Nc1cc(C)c2nc(NC(C)=O)sc2c1 do in these assays?
esBAF inh: 31; MITF act: 36; Wnt bcat act: 18; SMARCA2 act: 4; HSF1 inh: 7; HSF1 activator: 3

What do the screens show for `Nc1cc2nn(-c3ccccc3)nc2cc1Cl`?
MITF act: 2; Wnt bcat act: 49*; SMARCA2 act: 3; HSF1 inh: -3; HSF1 activator: 41

What do the screens show for `COc1ccccc1NC(=O)N1CC[C@@H]2[C@@H](CO)N(C)c3ccc(-c4cccc(F)c4)cc3[C@@H]21`?
esBAF inh: 1

What do the screens show for `O=C(CNC(=O)c1ccc(Cl)cc1)NNC(=O)c1ccc(Br)cc1`?
esBAF inh: -4; MITF act: 5; Wnt bcat act: 55*; SMARCA2 act: -1

How did Cc1ccnc(NC(=S)NC(=O)c2ccco2)c1 do in these assays?
MITF act: 68; Wnt bcat act: inconclusive; SMARCA2 act: 7; HSF1 inh: 3; HSF1 activator: 31

Results for COc1cccc(C(=O)Cn2c(Br)nc3c2c(=O)n(C)c(=O)n3C)c1 ?
esBAF inh: 9; MITF act: -22; Wnt bcat act: 49*; SMARCA2 act: -1; HSF1 inh: 3; HSF1 activator: 11

Results for O=C(O)c1cccc(-c2noc(-c3cccc(Cl)c3)n2)c1 ?
esBAF inh: -82; MITF act: -91; Wnt bcat act: 37*; SMARCA2 act: 5

How did CCOC(=O)C1=C(COC(=O)c2cccc(N(C)C)c2)NC(=O)NC1C (centres undefined) do in these assays?
esBAF inh: 60*; MITF act: 78; Wnt bcat act: 38*; SMARCA2 act: 5; HSF1 inh: -8; HSF1 activator: -8

What do the screens show for `Cc1cc(/C=C(\C#N)C(=O)NC2CC2)c(C)[nH]1`?
MITF act: 94*; Wnt bcat act: inconclusive; SMARCA2 act: 3; HSF1 inh: 6; HSF1 activator: 22

How did O=C(Sc1cccc2cccnc12)c1ccccc1Br do in these assays?
esBAF inh: -81; MITF act: -84; Wnt bcat act: 4; SMARCA2 act: -11; HSF1 inh: 138; HSF1 activator: 207*

Results for C=CCC(Nc1ccccc1)c1ccc(OC)c(OC)c1 (centres undefined) ?
HSF1 inh: -63*; HSF1 activator: -71

Results for COC(=O)c1c(C)[nH]c(C=Nc2ccc(OC)cc2)c1C ?
Wnt bcat act: 18; SMARCA2 act: -3; HSF1 inh: -10; HSF1 activator: 6

How did N#CCCCSc1nnc(CSc2nc3ccccc3s2)n1-c1ccccc1 do in these assays?
esBAF inh: -14; MITF act: -9; SMARCA2 act: -1; HSF1 inh: -5; HSF1 activator: 7

What do the screens show for `COc1ccc2c(=O)c(-c3ccc4c(c3)OCO4)coc2c1`?
esBAF inh: -41; MITF act: -5; Wnt bcat act: 40*; SMARCA2 act: 6; HSF1 inh: 13; HSF1 activator: 14

What do the screens show for `CCOC(=O)c1ccc(N=c2scc(C)n2CC)cc1`?
esBAF inh: 58*; MITF act: 52; Wnt bcat act: inconclusive; SMARCA2 act: 7.8*; HSF1 inh: 1; HSF1 activator: 11

What do the screens show for `O=C(Nc1ccc(F)c(Cl)c1)c1cc(C2CCCCN2C(=O)C2CC2)on1` (centres undefined)?
esBAF inh: 5; Wnt bcat act: -4; SMARCA2 act: -3

What do the screens show for `O=C(/C=C/c1cccc(F)c1)OCC(=O)c1ccc[nH]1`?
esBAF inh: -1; MITF act: 34; Wnt bcat act: 3; SMARCA2 act: 7.9*

How did COc1ccc(C(C)N2CC34C=CC(O3)C(C(=O)O)C4C2=O)cc1 (centres undefined) do in these assays?
MITF act: -11; SMARCA2 act: 1; HSF1 inh: -64*; HSF1 activator: -69

What do the screens show for `c1ccc(N/N=C(\Cc2ncc[nH]2)c2ccccc2)cc1`?
MITF act: -1; Wnt bcat act: -2; SMARCA2 act: -5; HSF1 inh: 4; HSF1 activator: 0

How did O=C(CSc1ccccc1F)Nc1ccc(N2CCOCC2)cc1 do in these assays?
esBAF inh: inconclusive; MITF act: 69; Wnt bcat act: 15; SMARCA2 act: 2

How did NS(=O)(=O)c1cc(C(=O)Nc2ccc3c(c2)CCC3)ccc1Cl do in these assays?
esBAF inh: 77*; MITF act: 113*; Wnt bcat act: -3; SMARCA2 act: 3; HSF1 inh: 20; HSF1 activator: 30

How did O=[N+]([O-])c1cccc(-c2cc3ccccc3[nH]2)c1 do in these assays?
esBAF inh: 29; Wnt bcat act: 6; SMARCA2 act: 2; HSF1 inh: 12; HSF1 activator: 13

Results for O=C1c2ccccc2NC(c2cccc([N+](=O)[O-])c2)N1CCc1ccccc1 (centres undefined) ?
esBAF inh: 46*; MITF act: 6; Wnt bcat act: 6; SMARCA2 act: 4; HSF1 inh: 14; HSF1 activator: 39

How did Cc1ccc(CN(Cc2cc3cccc(C)c3[nH]c2=O)C(=S)NCCCN(C)C)cc1 do in these assays?
MITF act: 3; Wnt bcat act: -2; SMARCA2 act: 0; HSF1 inh: -11; HSF1 activator: 10

Results for Cc1ccc(S(=O)(=O)N(CC(=O)Nc2ccccc2-c2ccccc2)c2ccc(C)cc2C)cc1 ?
esBAF inh: 1; MITF act: 9; SMARCA2 act: -3; HSF1 inh: 0; HSF1 activator: 42

What do the screens show for `Cc1ccc(C(c2c(C)nn(-c3ccccc3)c2N)c2c(C)nn(-c3ccccc3)c2N)cc1`?
MITF act: -6; Wnt bcat act: 0; SMARCA2 act: -2; HSF1 inh: 68; HSF1 activator: 93*

What do the screens show for `Cc1ccc(Cl)c(OCC(=O)OCC(=O)c2ccc[nH]2)c1`?
esBAF inh: -1; MITF act: -5; Wnt bcat act: 4; SMARCA2 act: -2

How did O=C(C[C@@H]1C=C[C@@H](NC(=O)NC2CCCCC2)[C@H](CO)O1)NCc1ccccc1 do in these assays?
esBAF inh: -2

How did CNC[C@H]1Oc2ncc(-c3ccccc3F)cc2C(=O)N([C@@H](C)CO)C[C@H]1C do in these assays?
esBAF inh: -1

Results for COc1ccc(Nc2ncnc3c2oc2ccccc23)cc1 ?
esBAF inh: -13; MITF act: 69; SMARCA2 act: 6; HSF1 inh: 25; HSF1 activator: 56*

How did COc1cccc(NC(=O)C[C@H]2CC[C@@H]3[C@@H](COc4ccc(NC(C)=O)cc4C(=O)N3C)O2)c1 do in these assays?
esBAF inh: 3

What do the screens show for `Cc1cc(N2CCOCC2)ccc1/C=C1\SC(=O)N(C(C)C)C1=O`?
esBAF inh: 2; MITF act: 59; Wnt bcat act: -4; SMARCA2 act: 1; HSF1 inh: 45; HSF1 activator: 78*

Source: PubChem
